Measured values: PubChem BioAssay AID900 (National Center for Advancing Translational Sciences (NCATS), 2007)
Where “and” joins values, the source holds several entries; their conditions need not be identical. Equal values may be shown once. The campaign covered roughly 75,000 compounds. About 20 (0.03%) were called active. Inconclusive results (about 1%) are left out. The call rests on the fitted dose curve; in most records, active means well fitted inhibition curve with a large enough effect; inconclusive means small, poorly fitted or top-dose-only effect; inactive means flat fitted curve, though single readings scatter. A selection follows.

Each compound was assayed against Caspase-1 (Homo sapiens) (UniProt P29466) (assay: qHTS Assay for Allosteric/Competitive Inhibitors of Caspase-1). Settings: Caspase-1 enzyme, Ac-WEHD-AFC fluorogenic rate; series mostly up to 57.5 µM.
From the text: NIH Molecular Libraries Screening Centers Network [MLSCN]
NIH Chemical Genomics Center [NCGC]
PI Name: Dr. James Wells,
Dr. Enrique Perez-Paya, Dr.Janice Williams, Dr. Dennis Wolan, a person
The caspases (Cysteine Aspartyl Protease) comprise a related family of 14 dimeric proteases that are critical mediators of apoptosis (programmed cell death) and inflammation. The caspases represent an important class of drug targets for stroke, ischemia, cancer and inflammatory diseases. […] One goal of this project was to identify compounds that act as allosteric inhibitors via stabilizing the procaspase form of the enzyme. Previous work in Well's laboratory has shown that such allosteric inhibitors can be identified and these act by binding at the dimer interface of enzyme (Hardy, Lam et al., 2004).
The biochemical assay was configured using purified caspase 1 at a high enzyme concentration to promote formation of the homodimers and thus facilitate the identification of allosteric inhibitors. The overall goal was to identify reversible inhibitors with better drug-like properties than the currently available set of aspartyl-containing peptidomimetics that covalently bind the active site. Caspase 1 was assayed using the profluorescent substrate Ac-WEHD-AFC. After initiation of the assay with substrate the plates were rapidly read using an automated robotic system (Kalypsys, Inc.) to maintain consistent timing. A kinetic mode of detection was used where the initial rate was collected (estimated final product formation was ~10%). Compounds were screened as a concentration-titration series that ranged from 57 uM to 0.7 nM. Below is the protocol used for caspase 1.
NCGC Assay Protocol Summary:
Caspase 1 was prepared in buffer (50 mM HEPES pH 7.5, 50 mM KCl, 200 mM NaCl, 10 mM DTT, 0.1% CHAPS) at a concentration of 66.6 nM and 3 uL was dispensed to all wells using black solid Kalypsys 1536-well plates. 20 nL of DMSO containing compounds was added using a pin-tool (Kalypsys Inc.) to columns 5-48. Then 20 nL of DMSO solution from a control plate was added to columns 1-4. Controls were: Column 1, 16 point titration with each concentration in duplicate (1:1 dilutions in DMSO; final starting concentration was 57 uM) of the caspase 1 inhibitor Ac-WEHD-CHO (Alexis Biochemicals); Column 2, a 16 point titration with each concentration in duplicate of the free AFC fluorophore prepared in DMSO (Alexis Biochemicals), final starting was 40 uM; Column 3 neutral (DMSO only) control; Column 4: DMSO alone, to serve as a negative control (no substrate was added). Then 1 uL of 20 uM the substrate Ac-WEHD-AFC (Alexis Biochemicals) prepared in the same buffer was dispensed to all wells except columns 2 and 4 and the plates were immediately transferred (< 1 min) to the Viewlux. The plates were then exposed using 405 nm excitation/520 nm emission filters for 4 sec and read at 20 sec intervals for 3 min. Final enzyme concentration was 50 nM and the final substrate concentration was 5 uM.
Concentration-response curves were fitted to the data calculated from slope of the linear regression of fluorescent intensity versus time (the rate). The concentration-effect curves were then classified based on curve quality (r2), response magnitude and degree of measured activity. […] Inconclusive compounds had appreciable concentration-dependent effects on both the measured rate and the interpolated basal fluorescence intensity at the start of the reaction but where the basal fluorescent intensity was marginal (e.g. < 10-fold). Inconclusive compounds also encompass highly fluorescent compounds (>100-fold increases in fluorescent intensities values relative to controls) where artificial concentration-dependent decreases in the rate occurred at high compound concentrations due to fluorescent interferences.
Keywords: Caspase 1, proteases, profluorescent, MLSMR, MLSCN, NIH Roadmap, qHTS, NCGC
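Further: plate controls were vehicle for no effect and no substrate for full effect.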

Activity change, negative = inhibition, inactive:
O=C(Oc1cc(OC(=O)c2ccccc2)c2c(c1)OC(c1ccc(OC(=O)c3ccccc3)c(OC(=O)c3ccccc3)c1)[C@@H](OC(=O)c1ccccc1)C2)c1ccccc1 (stereo partly drawn)
O=C(/C(=N\O)n1cncn1)c1ccc(Br)cc1Br
CCC1(C)CC(=O)NC1=O (stereo not drawn)
Cc1c(S(=O)(=O)O)oc2c1C(=O)C(=O)c1c-2ccc2c1CCCC2(C)C
Cc1ccc(Cc2nc(-c3cccc(C)c3)no2)cc1
N#CCC(=O)NC(=O)NCC1CC1
CCCCC/C=C/C=C/C=O
Cc1noc(C)c1CSc1nnc2ccc3ccccc3n12
COc1ccc(/C=C/C(=O)c2ccc(OC)cc2O)cc1 -5.59% [at 11.5 µM]
CCC(CCC(C)C1CCC2C3CC=C4CC(O)CC[C@@]4(C)C3CC[C@@]12C)C(C)C (stereo partly drawn)
Nc1nc2nc(Cl)[nH]c2c(=O)[nH]1
COc1ccc(N2C(=O)C3CCCN3C2c2cccc(OC)c2)cc1 (stereo not drawn)
COc1ccccc1OCCNCC(O)COc1cccc2[nH]c3ccccc3c12 (stereo not drawn)
Clc1ccc(C2[C@H]3CN(CC4CCCCC4)[C@H](c4ccccc4)C34CC2(c2cccnc2)C4)cn1 (stereo partly drawn)
COC1C[C@@H](O[C@@H]2C(C)C(=O)OC(C)C(C)C(O)C(C)C(=O)[C@@]3(CO3)CC(C)C(OC3OC(C)CC(N(C)C)C3O)C2C)OC(C)[C@@H]1O (stereo partly drawn)
COc1ccc(C2C(C#N)=C(N)Oc3cc(N)ccc32)cc1OC (stereo not drawn)
CO[C@@H]1COC(=O)[C@H](Cc2ccccc2)NC(=O)C/C=C\[C@@H](C)[C@H](OC)COC(=O)[C@@H](C)NC(=O)C/C=C\[C@H]1C 0.468% [at 11.5 µM] and -0.511% [at 11.5 µM]
C=C(C)C1CC=C(CO)CC1 (stereo not drawn)
C[C@@H]1O[C@@H](OC[C@H]2O[C@@H](Oc3c(-c4cccc(O)c4O)oc4cc(O)cc(O)c4c3=O)[C@H](O)[C@@H](O)[C@@H]2O)[C@H](O)[C@H](O)[C@H]1O
BrC1C(Br)C(Br)C(Br)C(Br)C1Br (stereo not drawn)
CC1(C)OC(C(O)(c2ccccc2)c2ccccc2)C(C(O)(c2ccccc2)c2ccccc2)O1 (stereo not drawn) -8.99% [at 11.5 µM]
CCOc1ccc(Cn2nnc(C(=O)NCc3ccccc3)c2N)cc1
CC1C(O)CC2C(C(=O)O)=CO[C@@H](O[C@H]3OC(CO)C(O)C(O)C3O)C21 (stereo partly drawn)
Cc1cccc2c3c(ccc12)C1=C(C(=O)C3=O)C(C)CO1 (stereo not drawn)
C[C@@H]1CC[C@H]2[C@H](C)[C@H]3[C@H](C[C@H]4[C@@H]5CC=C6C[C@@H](O)CC[C@@]6(C)[C@@H]5C[C@@H](O)[C@]34C)N2C1 -2.52% [at 11.5 µM]
Cn1c(SCC(=O)N2CCOCC2)nnc1-c1ccc(NC(=O)c2ccccc2F)cc1
CC1CCCN(C(=O)c2ccc3c(c2)C(=O)N(CCC2=CCCCC2)C3=O)C1 (stereo not drawn)
CC(C)c1ccc(NC(=O)NC2CCCCC2)cc1
Nc1nc2[nH]c(=O)c(=O)[nH]c2c(=O)[nH]1
COC(=O)[C@@H]1C[C@H]2CC[C@H](O)C[C@H]2N1Cc1ccc(N2CCN(C)CC2)cc1
CC1O[C@@H](Oc2c(-c3ccc(O)c(O)c3)oc3cc(O)cc(O)c3c2=O)C(O)C(O)C1O (stereo partly drawn)
Cc1csc(-c2nc3ccccc3n2C)n1
Brc1cc(Br)c(Oc2cc(Br)c(Br)cc2Br)cc1Br
O=C(O)c1ccc(Cl)c(S(=O)(=O)Nc2ccccc2Cl)c1
CC(=O)OCC1OC(C#Cc2ccccc2Cl)C=CC1OC(C)=O (stereo not drawn) -0.455% [at 11.5 µM]
C[C@@H]1/C=C\CC(=O)OC[C@H]2O[C@@H](C=C[C@@H]2O)[C@H](C)/C=C\CC(=O)OC[C@H]2O[C@H]1C=C[C@@H]2O 0.74% [at 11.5 µM]
CC1CC[C@@]23CCC4(C)[C@@]5(C)CCC6C(C)(C)C(O)CC[C@@]6(C)C5C=C[C@@]4(OC2=O)C3C1C (stereo partly drawn)
CC(C)C1=CC2=CC[C@@H]3[C@](C)(CO)CCC[C@]3(C)C2CC1 (stereo partly drawn)
COc1ncnc2sc3c(c12)CCCC3
CN1CCC(CNC(=O)c2ccc(-n3c(=O)c(=O)[nH]c4ccccc43)cc2)CC1
O=C(O)[C@@H]1[C@@H](C(=O)O)[C@]23C[C@@]2(C(=O)O)[C@]2(C(=O)O)CCC3=C3CCCC312 -0.0959% [at 11.5 µM]
CN(C)Cc1c(C#N)c2ccccc2n1C
COCc1nnc(NC(=O)CS(=O)(=O)Cc2ccccc2)s1
CC(C)=CC1C(C(=O)O)C1(C)C (stereo not drawn)
CCC1=C(OC(=O)N(CC)CC)N2C(=O)OC(=NCC3CC3)[C@]2(C)[C@H]2C1=CC[C@H]1C(=O)N(CC(=O)OC)C(=O)[C@H]12
CN1CCc2nc(-c3ccccc3)c(-c3ccccc3)cc2C1 -1.85% [at 11.5 µM]
CC1(C)SC2C(NC(=O)COc3ccccc3)C(=O)N2C1C(=O)O (stereo not drawn)
O=c1ccc2cc(S(=O)(=O)N3CCN(c4ccccc4)CC3)ccc2o1
CCOC(=O)[C@]1(C(/C=C/c2ccco2)NC(=O)OC)CCCC1=O (stereo partly drawn) -4.71% [at 11.5 µM]
Cc1cnc(CNc2nc(-c3cccnc3)nc3ccccc23)cn1
O=C(COc1ccccc1)NCCc1nc2ccccc2[nH]1
COc1ccc(CNc2ncncc2-c2ccccc2OC)c(OC)c1
CCC[C@@H]1C[C@@]1(CCC)C(NC(=O)c1ccc(-c2ccccc2)cc1)c1cccc(Cl)c1 (stereo partly drawn)
Cc1cccc(-c2cc(=O)c3cc(C)ccc3o2)c1
COc1ccc(/C=C/NC(=O)c2ccc(OC)cc2)cc1 -1.51% [at 11.5 µM]
O=C(CN1CCOCC1)Nc1cc(Cl)ccc1Cl
COC(=O)NC(c1ccccc1)[C@]1(C(C)=O)CCCC1=O (stereo partly drawn) 0.536% [at 11.5 µM]
Cc1c2c(nc3ccccc13)-c1cccc(=O)n1C2
COc1ccc(C2CC(=O)c3c(O)cc(OC4OC(COC5OC(C)C(O)C(O)C5O)C(O)C(O)C4O)cc3O2)cc1O (stereo not drawn)
CC(=O)/C(=N\N=C(N)N)c1ccccc1 -1.52% [at 11.5 µM]
C[C@]12C=CC(=O)C=C1CC[C@@H]1[C@@H]2C(=O)C[C@@]2(C)[C@H]1CC[C@]2(O)C(=O)CO
CC1=C(/C=C/C(C)=C/C=C/C(C)=C/C=C/C=C(C)/C=C/C=C(C)/C=C/C2=C(C)CCCC2(C)C)C(C)(C)CCC1
O=C1[C@H]2[C@H]3[C@H](O)[C@H](O)C/C(=N/OCc4ccccc4)[C@H]3CC[C@@H]2C(=O)N1Cc1ccccc1 -0.986% [at 11.5 µM]
COC(=O)[C@@H]1C[C@@]2(O)[C@H](O)[C@H](O)[C@H](O)C[C@H]2N1Cc1ccc(C(C)(C)C)cc1
CC1(C)C(=O)C2(CCCCC2)C(=O)OC1c1cccs1 (stereo not drawn)
CCOc1ccccc1C1NC(=O)NC(C)=C1C(=O)OCc1ccco1 (stereo not drawn)
CN(C)c1cc2c(Nc3ccc4c(cnn4Cc4ccccc4)c3)ncnc2cn1
O=C(NCCN=C1NS(=O)(=O)c2ccccc21)c1ccc(S(=O)(=O)N2CCOCC2)cc1
CC1CCCCN1CCCNC(=O)c1ccc(-n2c(=O)c(=O)[nH]c3ccccc32)cc1 (stereo not drawn)
Nc1ncnc2c1ncn2C1CC(O)C(CO)O1 (stereo not drawn)
Cc1nnc(N(Cc2ccco2)C(=O)c2ccno2)s1
Cc1cc(Cl)ccc1N1C(=O)CC(SCCC(=O)O)C1=O (stereo not drawn)
Cc1cc(C(=O)N2CCN(c3ccccn3)CC2)c(C)o1
CC(=O)OC1CCC2(O)CC1(C)CCC1C2CC1(C)C (stereo not drawn)
O=S(=O)(c1ccccc1)N1CCC2(CC1)CN(Cc1nccs1)C2
COc1ccc2c3c1OC1CC(O)C=C[C@@]31CCN(C)C2 (stereo partly drawn)
COc1c2c(cc3occ(-c4ccc5c(c4)OCO5)c(=O)c13)OC(C)(C)C=C2
Cc1cc(C(=O)COC(=O)c2cccs2)c(C)n1-c1c(C)n(C)n(-c2ccccc2)c1=O
CC(C)CO
CC1(C)OC2CC(=O)OC[C@@]23C1CC(=O)[C@]1(C)C3CC[C@@]2(C)C(c3ccoc3)OC(=O)C3O[C@@]321 (stereo partly drawn)
O=C(NCCSc1ccccc1)c1ccco1
CN1CC(=O)N=C1N
COc1cc(OC)c2c(c1Cl)OC1(C2=O)C(O)=CC(=O)CC1C (stereo not drawn)
O=C1OC(C(O)CO)C(O)=C1O (stereo not drawn)
COC(=O)[C@@]1(Cc2ccccc2)[C@H]2c3cc(C(=O)N(C)C)n(CCSCCO)c3C[C@H]2CN1C(=O)c1ccccc1
C=C1C(=O)C23C(O)C1CCC2[C@]12COC3(O)C(O)C1C(C)(C)CC[C@H]2O (stereo partly drawn)
Oc1ccc2ccccc2c1C=NCc1c(O)ccc2ccccc12 -2.14% [at 11.5 µM]
Cc1cn(COC/C=C/c2ccccc2)c(=O)[nH]c1=O
CC(C)=CCC/C(C)=C/CC/C(C)=C/CC/C(C)=C/CO
CCc1c(C)c2c(C)[nH]nc2oc1=O
CCCC[C@@H]1C[C@H]1C(NC(=O)c1ccc(-c2ccccc2)cc1)c1ccc(-c2ccccc2)cc1 (stereo partly drawn)
Cc1c(C(=O)OCc2cc(=O)n3cc(Br)ccc3n2)oc2ccccc12
FC(F)(F)c1ccc(CN2C[C@@H]3C(c4ccccc4)C4(c5ccccc5)CC3(C4)[C@H]2c2ccccc2)cc1 (stereo partly drawn)
